HCV inh = blocks hepatitis C virus; Huh7.5.1 HCVcc-Cre infection, luciferase reporter, 44 h; Potency, µM (titrated, usually from 41.8 µM), inactives show at the highest dose activity change, negative = inhibition, usual class: inhibitors; 340,000 tested, 3.4% active; active means well fitted inhibition curve with a large enough effect; inconclusive means small, poorly fitted or top-dose-only effect, or another doubt; inactive means no such curve, though single readings can be large or run the other way; further: potency means the concentration at half of the fitted maximal effect
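Cells seeded at 1,000/well and cultured 4 h, then compounds added followed by HCVcc-Cre virus (~0.5 moi). After 44 h further culture, luciferase substrate was added, plates held 15 min at room temperature, and luminescence read for 15 sec.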
HCMV inh = human cytomegalovirus inhibition; HFF cells, HCMV-luciferase reporter, 72 h; active compounds read low; activity change, negative = inhibition, % at 57.5 µM; 410,000 tested, 4.5% active; AID 1259415; in the data active means activity change below about -60%; inconclusive means no clear call, values can overlap the other calls; inactive means above about -39%
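Steps: HFFs plated, 16 h 37C; compounds added; HCMV-luciferase added to MOI 1 PFU/cell; 72 h 37C; OneGlo reagent, 5 min room temperature; luminescence read, normalized to controls.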
Vaccinia Venus = vaccinia inhibition (Venus reporter); Vaccinia virus Venus reporter expression, fluorescence; Potency, µM (titrated, usually from 36.5 µM), inactives show at the top dose activity change, negative = inhibition, hits mostly inhibitors; 330,000 tested, 0.46% active; calls by dose curve; tested in A549 cells; further: potency means the concentration at half of the fitted maximal effect; nearly all actives have a fitted effect of over 30% in size
Vaccinia mCherry = vaccinia inhibition (mCherry reporter). Potency, µM (doses to about 36.5 µM), without a hit: at the top dose activity change, negative = inhibition, most hits filed as inhibitors. AID 720579. Vaccinia virus mCherry reporter infection, fluorescence. 310,000 tested, 0.63% active; calls by dose curve; tested in A549 cells; further: potency means the concentration at half of the fitted maximal effect; nearly all actives have a fitted effect of over 35% in size
FMDV antiviral = antivirals against foot and mouth disease virus; FMDV antiviral cell-based qHTS; Potency, µM (highest dose often 57.9 µM), without a hit: at the highest dose activity change, negative = inhibition, usual class: inhibitors; 410,000 tested, 1.2% active; AID 1159524; calls by dose curve; tested in HEK293T cells; further: read-out not given here; potency means the concentration at half of the fitted maximal effect; nearly all actives have a fitted effect of over 45% in size
* = called active by the depositor; i = inactive; ? = inconclusive; nt = no result given; [ ] = another dose, or the depositor's remark. Hits are enriched below; roughly 7.3% of the tested compounds scored in any of these assays. On the % scale 0 is the no-effect control and ±100 the full control effect.

SMILES	HCV inh	HCMV inh	Vaccinia Venus	Vaccinia mCherry	FMDV antiviral
Cc1cccc(C(=O)O/N=C(\N)c2ccccn2)c1	-19%	-16	-1%	i	-55%
Oc1ccc(N2CCN(C(=S)NCCc3ccccc3)CC2)cc1	?	-70*	?	3%[1.46 µM]	65%
CCOc1ccc(S(=O)(=O)N(C(=O)c2ccncc2)c2ccc3oc(C)c(C(=O)OC)c3c2)cc1	nt	-79*	-27%[7.34 µM]	-25%[7.34 µM]	-24%
O=S(=O)(CCN1CCOCC1)c1ccccc1	5%	-20	?	?	-14%
O=c1c(-c2cc(F)cc(F)c2)nc2cnc(N3CCNCC3)nc2n1-c1ccccc1	nt	nt	nt	nt	-22%
CCOc1cc2[nH]c(=O)n(CCCC(=O)N3CCN(c4ccc(OC)cc4)CC3)c(=O)c2cc1OCC	nt	-1	-14%	-12%	?
CC(=O)N1CCc2c(sc(NC(=O)C3CCCN3S(=O)(=O)c3cccs3)c2C(N)=O)C1 (stereo unspecified)	-17%	-7	-11%	i	28µM*
CC(NC(=O)c1ccc(Cl)c(S(=O)(=O)N2CCCCCC2)c1)c1cccnc1 (stereo unspecified)	13µM*	?	nt	nt	?
O=c1oc(C2(O)CCCCC2)cc2ccccc12	-85%	-24	-13%	5%	-13%
CCOc1ccc(NC(=O)C[n+]2ccc(N(C)C)cc2)cc1	13%	-97*	-24%	-25%	-28%
O=C(Cn1cc(C(F)(F)F)ccc1=O)N/N=C/c1ccccc1O	?	-21	-25%	16µM*	2%
CCOc1ccc(-n2c(C)nc3cc(C(=O)NC4CCCC4)ccc32)cc1	nt	-4	-9%	-11%	-2%
CC1CCN(CCC(=O)Nc2ccc(Br)cc2)CC1	?	-68*	-14%	-18%	nt
COc1cc(N(C)C)c(OC)cc1C=O	nt	nt	-3%	-14%	nt
CCOc1ccc(Sc2cc(C(=O)NC(C)c3ccccc3)c3ccccc3n2)cc1 (stereo unspecified)	nt	-15	-22%	-17%	-2%
Cc1ccc(NC(=S)NNc2ncc(C(F)(F)F)cc2Cl)cc1	?	-26	?	?	?
COc1ccc(-c2c3c(cc(C)[n+]2[O-])oc2ccc(OC)cc23)cc1	-11%	-91*	-25%	-10%	28µM*
C=CCn1c(O)c(C=Nc2c(C)n(C)n(-c3ccccc3)c2=O)c(=O)[nH]c1=O	18%	34	nt	nt	-14%
C=C1C(=O)C2=CC1CCC(=O)C1(C)CCC(OC(C)=O)C(C)(C)C1CC2O (stereo unspecified)	11µM*	-99*	4µM*	2.5µM*	7.9µM*
CC(=O)N(Cc1ccccc1)c1nccs1	nt	12	nt	nt	nt
CCN(CCNC(=O)C1CCCN(c2ncnc3c2nc2n3CCCCC2)C1)Cc1ccccc1 (stereo unspecified)	-3%	-21	nt	nt	-23%
Cc1ccc(C(C)C)c(OCC(=O)Nc2ccc(N3CCOCC3)cc2N2CCOCC2)c1	32µM*	-24	-15%	-13%	0%
Cc1ccc(CN2C3CCCC2CC(NC(=O)c2ccc(C)cc2)C3)cc1 (stereo unspecified)	32µM*	?	nt	nt	-20%
NS(=O)(=O)c1ccc(CCNC(=O)CN2CCC(Cc3ccccc3)CC2)cc1	?	-76*	-17%	-7%	-30%
COc1ccc(C(=O)NNC(=S)NC(=O)C(C)(C)C)cc1	?	-31	?	4µM*	-4%
SMILES	HCV inh	HCMV inh	Vaccinia Venus	Vaccinia mCherry	FMDV antiviral
COc1ccc2c(c1)c1c(c(=O)n(-c3ccccc3C)c(=O)n1CC(=O)NCc1ccc(C)cc1)n2C	nt	?	-16%	-10%	-29%
Cc1ccc(C(=O)OCC(=O)NC(=O)NCc2ccccc2)cc1C	8%	-2	nt	nt	-7%
CCC(=O)N1CCc2cc(CNS(=O)(=O)c3ccccc3F)ccc21	nt	44	-12%[7.34 µM]	0%[7.34 µM]	37%
O=C(COc1ccc(Cl)cc1)N(c1ccccc1Cl)C1CN2CCC1CC2 (stereo unspecified)	10µM*	-2	-28%	-19%	?
COc1ccc(-c2nc3sc(CCNC(=O)C(=O)Nc4ccccc4C#N)c(C)n3n2)cc1	nt	-5	-9%	i	4%
CCC(N)(C(=O)O)c1ccc(C(=O)O)cc1 (stereo unspecified)	nt	nt	-10%	-3%	-4%
COc1cc2c(c(OC)c1OC)-c1ccc(OC)c(=O)cc1C(NC(C)=O)CC2 (stereo unspecified)	10%	-87*	?	-29%	-5%
O=C(Nc1ccccc1F)c1ccc(C(=O)c2ccccc2)cc1	8%	-72*	-17%	-16%	48%
CCCCN(C)CC(O)Cn1cc(/C=C/C(=O)c2ccc(C)cc2)c2ccccc21 (stereo unspecified)	13µM*	-98*	?	?	?
C=CCN1C(c2ccccc2)=CS/C1=C(\C#N)c1nnc2n1CCCCC2	-10%	-36	-11%	-17%	nt
Oc1ccc(/C=N/Nc2ncc(Br)cn2)c(O)c1	?	124	?	2.5µM*	10%
CCOc1ccc(Nc2oc(/C=C/c3cc(OC)c(OC)c(OC)c3)nc2C#N)cc1	nt	11	-15%	-19%	-24%
CCOc1ccc(-c2ccc(NS(=O)(=O)c3cc(C)c(C)cc3C)cc2)nn1	nt	-77*	-17%	-2%	39%
Cc1cccc(C2c3[nH]c4ccccc4c3CCN2C(=O)c2noc3c2CCCC3)n1 (stereo unspecified)	?	3	nt	nt	15%
CCCN(Cc1cc2cccc(C)c2[nH]c1=O)C(=O)c1cccc(Cl)c1	nt	19	-16%	i	16%
c1ccc2c(c1)Sc1ccccc1N2CC1CN2CCC1CC2 (stereo unspecified)	16%	-60*	-11%	-11%	-17%
O=C(CCS(=O)(=O)c1ccccc1)Nc1nc(-c2cccs2)cs1	1%[8.37 µM]	49	4µM*	?	-30%
O=C(Nc1ccc(Cl)c(Cl)c1)c1ccco1	?	23	-22%	-5%	0%
CN1CCc2c(sc(NC(=O)c3ccco3)c2C(N)=O)C1	nt	16	-21%	i	-12%
CSc1ccccc1NC(=O)CN(C)CC(=O)NCc1ccccc1	22%	-84*	9%	i	-6%
Cc1sc(N/N=C/c2cccnc2)nc1-c1ccccc1	?	-65*	nt	nt	?
